Test results reported in PubChem BioAssay AID504334 (NMMLSC, 2011).
“And” between values parts separate entries of the source, which are not always exact repeats. Equal values may be shown once. The source made the active and inactive calls.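 Rule for the calls: active = response relative to DMSO over 150%; inconclusive = yeast strain with under 70 recorded events; inactive = the rest.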

Experiment: yeast AGP1-GFP fluorescence change, single-dose confirmation – cell-based, flow cytometry, S. cerevisiae, cherry pick set 3 (AID 504334);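 note: median GFP fluorescence per well by flow cytometry over the all cells gate; ratio of sample to mean DMSO control signal so DMSO = 100% not 0%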
Settings: S. cerevisiae AGP1-GFP strain, 3 h, at 10 µM, stronger effect = higher value

Percent response vs DMSO, inactive:
Cc1cc(C)c(NC(=O)CC(=O)c2ccccc2)c(Cl)c1 99.4%
CC(=O)C(Cl)C(=O)Nc1ccccc1 (configuration not stated) 105%
CC(=O)Nn1cnc2c(c1=O)C1(CCCC1)Cc1ccccc1-2 99.1%
COc1ccc(N/C=C/C(=O)c2ccc(Cl)cc2)cc1 98.1%
C/C(=N\NC(=O)c1cccc2ccccc12)c1cccnc1 99.4%
Cn1c(NCCCO)nc2c(c1=O)C1(CCCCC1)Cc1ccccc1-2 104%
COc1ccccc1Nc1nc(NCC(C)C)nc(N)c1[N+](=O)[O-] 101%
O=C1c2ccccc2C(=O)c2c1cccc2N(CCO)CCO 98.8%
COCC(C)NC(=O)CCS(=O)(=O)c1nc(-c2ccc(OC)cc2)cc(C(F)(F)F)n1 (configuration not stated) 98.4% and 101%
COc1ccc(NC(=O)O/N=C2/CCCc3ccc(OC)cc32)cc1 95.8%
Cn1c(NCCO)nc2c(c1=O)C1(CCCCC1)Cc1ccccc1-2 104%
Cc1ccc2c(Cl)cc(Cl)c(O)c2n1 109%
COC1=C/C(=C/c2c(N)n3cc(C)sc3nc2=O)C=CC1=O 100%
C[n+]1cccc2c(Br)ccc([O-])c21 100%
O=C(Nc1ccccc1)O/N=C1/CCCc2occc21 94.4%
OCCN1CCN(c2ncnc3ccc(Br)cc23)CC1 99.8%
O=C(O)c1ccc2cccnc2c1O 99.8%
COc1cc(=O)n(C)c2c(O)cccc12 98.1%
Oc1ccc(F)c2cccnc12 102%
Nc1ncnc(Nc2cc(Cl)cc(Cl)c2)c1[N+](=O)[O-] 98.8%
COc1ccc(Nc2nc(NN)nc(C)c2[N+](=O)[O-])cc1 94.1%

Percent response vs DMSO, active:
CC1=CN2C(=N)/C(=C/c3ccc([N+](=O)[O-])o3)C(=O)N=C2S1 569%
